Jurkat NFkB inh: lowers PMA/ionomycin-induced NF-kB signal in Jurkat cells; actives 0.53% (n = 330,000); AID 435003; PMA/ionomycin-induced NF-kB luciferase reporter, luminescence; inhibition, % at 4 µM; in the data active = inhibition above about 50%
697 NFkB inh: lowers PMA/ionomycin-induced NF-kB signal in 697 B cells. actives 0.33% (n = 330,000). inhibition, % at 4 µM. AID 435022. 697 B-cell NF-kB luciferase reporter, 16 h; in the data active = inhibition above about 35%
Mdm2 MdmX PPI: inhibitors of human Mdm2/MdmX interaction | SaOS-2 split-luciferase Mdm2/MdmX complementation, luminescence | inhibition, % at 8 µM | actives 3% (n = 330,000);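 active = inhibition of at least 50% at 8 µM in the primary screen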
Target sequence (O15151 whole entry, looked up): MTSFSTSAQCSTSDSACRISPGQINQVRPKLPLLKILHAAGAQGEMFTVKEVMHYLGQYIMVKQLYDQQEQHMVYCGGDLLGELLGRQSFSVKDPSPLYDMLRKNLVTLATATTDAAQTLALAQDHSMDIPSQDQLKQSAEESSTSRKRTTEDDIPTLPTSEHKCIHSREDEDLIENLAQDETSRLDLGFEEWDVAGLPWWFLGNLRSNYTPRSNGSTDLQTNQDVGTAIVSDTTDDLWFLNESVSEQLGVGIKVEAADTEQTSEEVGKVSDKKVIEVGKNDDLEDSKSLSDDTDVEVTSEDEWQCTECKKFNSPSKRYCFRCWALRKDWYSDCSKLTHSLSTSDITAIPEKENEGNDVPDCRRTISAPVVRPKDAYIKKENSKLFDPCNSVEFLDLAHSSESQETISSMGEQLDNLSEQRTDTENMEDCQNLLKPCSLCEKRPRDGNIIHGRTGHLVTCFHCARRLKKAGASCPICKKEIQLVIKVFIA
Target sequence (Q00987 whole entry, looked up): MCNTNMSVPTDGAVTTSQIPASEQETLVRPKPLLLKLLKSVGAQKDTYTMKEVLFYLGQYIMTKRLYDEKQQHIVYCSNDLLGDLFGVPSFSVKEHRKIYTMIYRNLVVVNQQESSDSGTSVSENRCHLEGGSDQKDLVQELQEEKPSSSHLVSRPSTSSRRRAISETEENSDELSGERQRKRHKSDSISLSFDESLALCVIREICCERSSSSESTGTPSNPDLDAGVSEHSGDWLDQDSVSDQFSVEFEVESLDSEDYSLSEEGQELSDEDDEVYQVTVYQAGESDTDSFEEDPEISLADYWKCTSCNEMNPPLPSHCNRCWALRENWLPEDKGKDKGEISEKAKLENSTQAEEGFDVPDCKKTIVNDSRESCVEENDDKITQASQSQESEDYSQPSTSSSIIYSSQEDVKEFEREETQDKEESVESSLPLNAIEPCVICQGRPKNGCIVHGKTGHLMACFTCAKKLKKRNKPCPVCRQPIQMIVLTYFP
Gli-Sufu block: antagonists of Gli-Sufu signaling; Sufu-KO-LIGHT fibroblasts, Gli luciferase reporter luminescence; inhibition, % at 5 µM; actives 0.74% (n = 340,000); AID 588413;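 active = inhibition above about 55%, limit read from the data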
Beta apoptosis: beta cell apoptosis inhibition; INS-1E cytokine-induced death, ATP luminescence, 48 h; percent of positive-control rescue, neutral wells zero; protection from apoptosis, % (test concentration not listed); actives 0.8% (n = 300,000);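 active = Every replicate reaches about 75%, or at least half do and their mean reaches it too, limit read from the data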;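 also: higher means more ATP so stronger rescue from cytokine killing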
Mdm2-MdmX conf: confirmation of human Mdm2/MdmX interaction inhibitors; shares compounds with Mdm2 MdmX PPI; Mdm2-MdmX binding, luminescent assay; inhibition, % at 8 µM; actives 55% (n = 10,000); AID 489028; in the data active = inhibition above about 40%
Full FLuc ctr: counter-screen for Mdm2/MdmX inhibitors: full-length luciferase; shares compounds with Mdm2 MdmX PPI; SaOS-2 full-length luciferase counterscreen, luminescence; inhibition, % at 8 µM; actives 77% (n = 6,200);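 active = mean inhibition at 8 µM reaching about 37%, which flags the compound as non-specific, limit read from the data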;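 also: p53-null SaOS-2 cells with luciferase driven by a doxycycline-inducible promoter; compound on cells about two nights before reading with doxycycline added after day one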
Numbers stand for hits; – = inactive; · = no result shown. Compounds with a hit are over-represented: about 4% of the library has one in this group of screens.

SMILES | Jurkat NFkB inh | 697 NFkB inh | Mdm2 MdmX PPI | Gli-Sufu block | Beta apoptosis | Mdm2-MdmX conf | others
CN1C[C@@H]2[C@@H]3C(=O)N(C)C(=O)[C@@H]3[C@](C)(C1=O)N2C(=O)c1ccc(C(C)(C)C)cc1 | · | · | · | – | · | ·
CCCCn1c(N)c(N(CCOC)C(=O)C2CC(=O)N(c3cccc(SC)c3)C2)c(=O)[nH]c1=O (centres undefined) | – | – | – | – | – | ·
CCC(=O)NC(=S)Nc1ccc(NC(=O)c2cc3ccccc3o2)c(OC)c1 | – | – | 54.2 | – | – | –
O=C(NC(=S)Nc1ccc(NC(=O)c2cccs2)cc1)c1cc2ccccc2o1 | – | – | 52.4 | – | – | –
CC(=O)NC(c1cc(Cl)c2cccnc2c1O)C1CC1 (centres undefined) | – | – | 53 | – | 87 | 49 | Full FLuc ctr=–
CCOc1cc(C(=O)OCc2cc(=O)n3c(C)csc3n2)ccc1OC | – | – | – | – | – | ·
Cc1ccccc1NC(=O)Cn1cnc2c(oc3ccccc32)c1=O | – | – | – | – | – | ·
Cc1cc(C)c2ccc(NN)nc2c1O | – | – | 59 | – | – | 41 | Full FLuc ctr=47
Cc1ccc(C)c(N2CCN(C(=O)c3cc4c(C)nc5ccccc5c4o3)CC2)c1 | – | – | – | – | – | ·
O=S(=O)(Nc1cccc(-c2ccc3nncn3n2)c1)c1cccc(F)c1 | – | – | – | – | – | ·
O=c1[nH]c2ccc(Cl)cc2c(-c2ccccc2)c1SC(=S)N1CCOCC1 | – | – | 53 | – | – | 52 | Full FLuc ctr=45
COC(=O)c1[nH]c2cc(OC)c(OC)cc2c1/C=N/Nc1ccccc1 | – | – | 79 | – | – | – | Full FLuc ctr=85
CN(C)CCCN(C(=O)c1ccc(S(=O)(=O)N(C)C2CCCCC2)cc1)c1nc2ccc(F)cc2s1 | – | – | – | – | – | ·
Clc1ncnc2scc(C3COc4ccccc4O3)c12 (centres undefined) | – | – | 52 | – | – | –
CC1(C)c2ssc(=S)c2-c2ccccc2N1C(=O)CSC1=NCCS1 | – | – | 51.9 | – | – | –
CC(C)CC1CC(C)(c2csc(NNC(=O)c3ccccc3)n2)OC1=O (centres undefined) | – | – | – | – | – | ·
Brc1ccc(/C=N/Nc2ccc3ccccc3n2)cc1 | – | – | – | – | – | ·
COc1ccc(N/C=C\C(=O)c2ccc3ccccc3c2)cc1 | – | – | – | – | – | ·
O=C(NC(NC(=S)Nc1cccc(Cl)c1)C(Cl)(Cl)Cl)OCc1ccccc1 (centres undefined) | – | – | 91.5 | – | – | 55.5 | Full FLuc ctr=53.4
COc1ccc([N+](=O)[O-])cc1N(CC(=O)NCCSc1ccc(C)cc1)S(C)(=O)=O | – | – | – | – | – | ·
N#C/C(=C\c1ccccc1[N+](=O)[O-])c1nc(C2CC2)cs1 | – | – | – | – | – | ·
COc1ccc(-c2cc(-c3c(O)c(OC)c4occc4c3OC)[nH]n2)cc1 | – | – | – | – | · | ·
COc1cccc(-c2nn(C)c3sc(C(=O)NCc4ccco4)cc23)c1 | – | – | 60.6 | – | – | 40.5 | Full FLuc ctr=69.1
Cc1cc(OCC(=O)NCc2ccncc2)ccc1Cl | – | – | – | – | – | ·
NC(=O)c1ccc(Cn2c(C(=O)c3cc(Cl)c(N)c(Cl)c3)c3ccccc3[n+]2[O-])cc1 | – | – | 52.8 | – | – | 52.1 | Full FLuc ctr=65.1
SMILES | Jurkat NFkB inh | 697 NFkB inh | Mdm2 MdmX PPI | Gli-Sufu block | Beta apoptosis | Mdm2-MdmX conf | others
CCC(CC)C1C(C#N)=C(N)Oc2n[nH]c(C)c21 (centres undefined) | – | – | 52 | – | – | –
Clc1ccccc1-c1nnc2sc(CCc3ccccc3)nn12 | – | – | – | – | – | ·
Cc1cc(OCc2nc(-c3ccc(NC(=O)c4cccnc4)cc3)no2)ccc1Cl | – | – | 62 | – | 125 | –
COc1cc(Nc2nc3ccccc3nc2NS(=O)(=O)c2ccc([N+](=O)[O-])cc2)cc(OC)c1OC | – | – | 68 | – | – | – | Full FLuc ctr=55
O=C(/C=C/c1ccco1)NC(=S)Nc1nc(-c2ccc3ccccc3c2)cs1 | – | – | 78 | – | – | 45 | Full FLuc ctr=48
N/C(=N\OC(=O)C1CC1)c1ccc([N+](=O)[O-])s1 | – | – | – | – | – | ·
CCc1c(C)sc(NC(=O)c2cc(-c3cc(OC)ccc3OC)on2)c1C#N | – | – | 97 | – | – | 46 | Full FLuc ctr=68
C[C@@H]1CC=C[C@@H]2[C@H]1C(=O)N(Cc1ccccc1)[C@H]2c1cccc(Br)c1 | · | – | 65 | – | · | –
COc1cccc(C(=O)c2cn(CC(=O)NCc3ccco3)c3nc(C)ccc3c2=O)c1 | – | – | – | – | – | ·
CC(C)CC(NS(=O)(=O)c1cc(C(=O)O)ccc1Cl)C(=O)O (centres undefined) | – | – | – | – | – | ·
COc1cc(NC(=O)c2cccc(C)c2)ccc1NC(=O)c1cc2ccccc2o1 | – | – | 66.9 | – | – | – | Full FLuc ctr=80.6
Cc1ccc2c(c1)C(=O)C(=O)N2Cc1ccc(F)cc1 | – | – | – | – | – | ·
CCOc1cc(CNCCO)cc(Br)c1OCc1ccc(Cl)cc1Cl | – | – | 100 | – | – | 50 | Full FLuc ctr=–
CC1CCCC(NC(=O)COC(=O)COc2cccc(F)c2)C1C (centres undefined) | – | – | – | – | – | ·
CCn1ncc(/C=N/N=C2\CCC3C4CCc5cc(O)ccc5C4CCC23C)c1C (centres undefined) | – | – | 51 | – | · | –
COc1ccc(NC(=O)C2CCCN(CCCc3ccccc3)C2)cc1OCC(C)C (centres undefined) | – | – | – | – | – | ·
CC1CCC(NC(=O)C2CCN(C(=O)Nc3ccccc3)CC2)CC1 (centres undefined) | – | – | – | – | – | ·
CCc1ccc(C(=O)NNC(=O)CN2C(=O)NC3(CCCC3)C2=O)cc1 | – | – | – | – | – | ·
Cc1nc(Nc2ccc(Cl)cc2Cl)sc1C(=O)Nc1ccccc1 | – | – | – | – | – | ·
Cc1c(NC(=O)c2ccc(NS(=O)(=O)c3ccc(F)c(F)c3)cc2)c(=O)n(-c2ccccc2)n1C | – | – | – | – | – | ·
COc1cc(C(CCN2CCCC2)c2c(OC)cc(OC)c3c(-c4ccccc4)cc(=O)oc23)cc(OC)c1OC (centres undefined) | – | – | 77.6 | – | – | –
C/C(Sc1nnc(Cc2ccccc2)o1)=C(\O)c1ccccc1 | · | · | · | – | · | ·
Cc1ccc(N(CC(=O)N2CCN(c3ccccc3F)CC2)S(=O)(=O)c2c(C)noc2C)cc1 | – | – | – | – | – | ·
COc1ccc(C(NC(=O)C(C)C)c2c(O)ccc3ccccc23)cc1 (centres undefined) | – | – | – | – | – | ·
Cc1ccccc1NC(=O)COC(=O)c1ccc(S(C)(=O)=O)c([N+](=O)[O-])c1 | – | – | 55 | – | – | –
